Measurements as given in paper PMC5540273 (PLoS ONE, 2017).

Test system: CDK8
Conditions: concentration: 1 μM, replicates: in singlicate; n = 1
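Note: KINOMEscan kinase panel screen.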

| Compound | %Inh [%] |
| --- | --- |
| COC(=O)c1c(-c2ccccc2)c2cc(C)ccc2c(=O)n1Cc1ccccc1 | 5 |
| CCc1ccc(-c2ccc3c(c2)-c2nn(C)cc2S(=O)(=O)N3C)cc1 | 0 |
| O=C(Nc1ccc2c(c1)OCO2)NC1CCN(c2ccnc(NCc3ccc(F)cc3)n2)CC1 [GSK1379859] | 0 |
| Cc1nnc(-c2ccc(C)c(-c3ccc(C(=O)O)cc3)c2)o1 [GW608005] | 21 |
| CCCNC(=O)Nc1ccc(Oc2ncnc3ccn(C)c23)cc1 | 0 |
| CCC(=O)c1c(-c2ccccc2)c2cc(Cl)ccc2c(=O)n1Cc1cc(C(=O)NC2CC2)n(C)n1 | 14 |
| COc1ccc(CNC(=O)NC2CCN(c3ccnc(Nc4ccc(F)cc4)n3)C2)cc1 (centres unmarked) [GSK1379706] | 60 |
| CCC(=O)c1c(-c2ccccc2)c2cc(Cl)ccc2c(=O)n1Cc1cc(S(C)(=O)=O)n(CC(F)F)n1 | 0 |
| COc1cccc(C2=C(Nc3cccc(C(=O)O)c3)C(=O)NC2=O)c1 [SB-390770] | 4 |
| COc1cc(OC)cc(-c2cc3cnc(N)nc3nc2NC(=O)NC(C)(C)C)c1 | 0 |
| Nc1ncnc2c1ncn2-c1cccc(F)c1 [SKF-97560] | 0 |
| CN1C(=O)C(Nc2ccccc2)=C(c2ccccc2)C1=O [SB-300079] | 13 |
| COc1cc2nccc(Nc3cccc(Oc4ccccc4)c3)c2cc1OC.Cl [GW284543] | 37 |
| COc1ccc(-c2coc3ccc(-c4nnc(SCc5cccc(C#N)c5)o4)cc23)cc1 | 0 |
| Cc1ccccc1COc1cc(-n2cnc3cc(Cl)ccc32)sc1C(N)=O [GW813349] | 14 |
| Nc1ncnc2c1ncn2-c1cccc2ccccc12 [SKF-97184] | 38 |
| COc1cc2nccc(Nc3ccc(OCc4ccc(NC(C)=O)cc4)cc3)c2cc1OC.Cl [GW440135] | 36 |
| O=C(Nc1n[nH]c2cc(-c3ccccc3F)ccc12)C1CC1 [SB-733371] | 0 |
| O=C(NCc1cccs1)c1cc(C(=O)c2c(Cl)cccc2Cl)c[nH]1 [GW823670] | 16 |

| Compound | %Inh [%] |
| --- | --- |
| COc1ccc(Nc2nccc(N3CCC(NS(=O)(=O)c4ccc(NC(C)=O)cc4)C3)n2)cc1 (centres unmarked) [GSK1379729] | 35 |
| COC(=O)c1c(-c2ccccc2)c2cc(Br)ccc2c(=O)n1Cc1ccc(S(C)(=O)=O)cc1 | 0 |
| COc1ccc(-c2cc3c(C)nc(N)nc3n([C@H]3CC[C@H](O)CC3)c2=O)cn1 | 0 |
| Nc1n[nH]c2nnc(-c3ccccc3)c(-c3ccccc3)c12 [GW554060] | 14 |
| CCS(=O)(=O)c1ccc(OC)c(Nc2ncc(-c3ccc(F)cc3)o2)c1.Cl [GW591947] | 19 |
| Nc1n[nH]c2ncc(-c3ccccc3)cc12 [SB-517081] | 0 |
| OCCCNc1nccc(-c2c(-c3cccc(C(F)(F)F)c3)nn3cc(C(F)(F)F)ccc23)n1 [GW630813] | 15 |
| CCc1nc(-c2cccc(C)c2)c(-c2ccncc2)s1 | 0 |
| CCC(=O)c1c(-c2ccccc2)c2cc(Cl)ccc2c(=O)n1Cc1cc(S(C)(=O)=O)n(CCC(C)(C)O)n1 | 0 |
| Cc1ccc(Oc2ccc(Nc3ncnc4cc[nH]c34)cc2C)cn1 | 0 |
| Nc1nccc2scc(-c3ccc4c(c3)CCN4C(=O)Cc3ccccc3)c12 [GSK2576924] | 70 |
| Cc1cccc(-c2nc(Nc3ccc4c(cnn4C)c3)c3ccccc3n2)n1 [GW876731] | 0 |
| COC(=O)c1c(-c2ccccc2)c2cc(Br)ccc2c(=O)n1Cc1ccc(NC(=O)CCC(=O)O)cc1 | 0 |
| COc1ccc(-c2cc3c(C)nc(N)nc3n([C@H]3CC[C@H](OCCO)CC3)c2=O)cn1 | 0 |
| O=C(Nc1n[nH]c2nc(-c3ccccc3)c(Br)cc12)C1CC1 [SB-708998] | 0 |
| COc1cc2ncn(-c3cc(OCCCc4ccccc4)c(C(N)=O)s3)c2cc1OC [GSK205189] | 4 |
| COc1cc(Nc2ccnc3ccc(C(F)(F)F)cc23)cc(OC)c1OC [GW577382] | 47 |
| Cc1ccc(-c2ccc3c(ccc4sc5c(c43)NC[C@@H](C)N=C5N(C)C)n2)cn1 | 0 |

Test system: CDK9
Conditions: concentration: 1 μM, replicates: in singlicate; n = 1

| Compound | %Inh [%] |
| --- | --- |
| COC(=O)c1c(-c2ccccc2)c2cc(C)ccc2c(=O)n1Cc1ccccc1 | 0 |
| CCc1ccc(-c2ccc3c(c2)-c2nn(C)cc2S(=O)(=O)N3C)cc1 | 0 |
| O=C(Nc1ccc2c(c1)OCO2)NC1CCN(c2ccnc(NCc3ccc(F)cc3)n2)CC1 [GSK1379859] | 0 |
| Cc1nnc(-c2ccc(C)c(-c3ccc(C(=O)O)cc3)c2)o1 [GW608005] | 0 |
| CCCNC(=O)Nc1ccc(Oc2ncnc3ccn(C)c23)cc1 | 0 |
| CCC(=O)c1c(-c2ccccc2)c2cc(Cl)ccc2c(=O)n1Cc1cc(C(=O)NC2CC2)n(C)n1 | 11 |
| COc1ccc(CNC(=O)NC2CCN(c3ccnc(Nc4ccc(F)cc4)n3)C2)cc1 (centres unmarked) [GSK1379706] | 5 |
| CCC(=O)c1c(-c2ccccc2)c2cc(Cl)ccc2c(=O)n1Cc1cc(S(C)(=O)=O)n(CC(F)F)n1 | 2 |
| COc1cccc(C2=C(Nc3cccc(C(=O)O)c3)C(=O)NC2=O)c1 [SB-390770] | 0 |
| COc1cc(OC)cc(-c2cc3cnc(N)nc3nc2NC(=O)NC(C)(C)C)c1 | 0 |
| Nc1ncnc2c1ncn2-c1cccc(F)c1 [SKF-97560] | 0 |
| CN1C(=O)C(Nc2ccccc2)=C(c2ccccc2)C1=O [SB-300079] | 1 |
| COc1cc2nccc(Nc3cccc(Oc4ccccc4)c3)c2cc1OC.Cl [GW284543] | 0 |
| COc1ccc(-c2coc3ccc(-c4nnc(SCc5cccc(C#N)c5)o4)cc23)cc1 | 0 |
| Cc1ccccc1COc1cc(-n2cnc3cc(Cl)ccc32)sc1C(N)=O [GW813349] | 0 |
| Nc1ncnc2c1ncn2-c1cccc2ccccc12 [SKF-97184] | 1 |
| COc1cc2nccc(Nc3ccc(OCc4ccc(NC(C)=O)cc4)cc3)c2cc1OC.Cl [GW440135] | 0 |
| O=C(Nc1n[nH]c2cc(-c3ccccc3F)ccc12)C1CC1 [SB-733371] | 0 |
| O=C(NCc1cccs1)c1cc(C(=O)c2c(Cl)cccc2Cl)c[nH]1 [GW823670] | 0 |

| Compound | %Inh [%] |
| --- | --- |
| COc1ccc(Nc2nccc(N3CCC(NS(=O)(=O)c4ccc(NC(C)=O)cc4)C3)n2)cc1 (centres unmarked) [GSK1379729] | 0 |
| COC(=O)c1c(-c2ccccc2)c2cc(Br)ccc2c(=O)n1Cc1ccc(S(C)(=O)=O)cc1 | 3 |
| COc1ccc(-c2cc3c(C)nc(N)nc3n([C@H]3CC[C@H](O)CC3)c2=O)cn1 | 0 |
| Nc1n[nH]c2nnc(-c3ccccc3)c(-c3ccccc3)c12 [GW554060] | 0 |
| CCS(=O)(=O)c1ccc(OC)c(Nc2ncc(-c3ccc(F)cc3)o2)c1.Cl [GW591947] | 0 |
| Nc1n[nH]c2ncc(-c3ccccc3)cc12 [SB-517081] | 0 |
| OCCCNc1nccc(-c2c(-c3cccc(C(F)(F)F)c3)nn3cc(C(F)(F)F)ccc23)n1 [GW630813] | 0 |
| CCc1nc(-c2cccc(C)c2)c(-c2ccncc2)s1 | 7 |
| CCC(=O)c1c(-c2ccccc2)c2cc(Cl)ccc2c(=O)n1Cc1cc(S(C)(=O)=O)n(CCC(C)(C)O)n1 | 17 |
| Cc1ccc(Oc2ccc(Nc3ncnc4cc[nH]c34)cc2C)cn1 | 10 |
| Nc1nccc2scc(-c3ccc4c(c3)CCN4C(=O)Cc3ccccc3)c12 [GSK2576924] | 0 |
| Cc1cccc(-c2nc(Nc3ccc4c(cnn4C)c3)c3ccccc3n2)n1 [GW876731] | 0 |
| COC(=O)c1c(-c2ccccc2)c2cc(Br)ccc2c(=O)n1Cc1ccc(NC(=O)CCC(=O)O)cc1 | 0 |
| COc1ccc(-c2cc3c(C)nc(N)nc3n([C@H]3CC[C@H](OCCO)CC3)c2=O)cn1 | 4 |
| O=C(Nc1n[nH]c2nc(-c3ccccc3)c(Br)cc12)C1CC1 [SB-708998] | 0 |
| COc1cc2ncn(-c3cc(OCCCc4ccccc4)c(C(N)=O)s3)c2cc1OC [GSK205189] | 0 |
| COc1cc(Nc2ccnc3ccc(C(F)(F)F)cc23)cc(OC)c1OC [GW577382] | 0 |
| Cc1ccc(-c2ccc3c(ccc4sc5c(c43)NC[C@@H](C)N=C5N(C)C)n2)cn1 | 0 |
